Assay results published in PubChem BioAssay (NCI).
The panel holds about 83,000 compounds, 20% with a hit somewhere; the sample as a whole holds those more often.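 Single-dose data. Exposure time 48 hours. Values below 10 considered active.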 The source made the active and inactive calls.

Tested on: MCF7 breast
Assay: NCI-60 one-dose screen, 48 h (100 = growth as untreated, 0 = no growth, -100 = all killed)
Details: 10 µM

Q: For `COc1ccc(Cl)cc1Nc1nc(C(F)(F)F)ccc1C(=O)N/N=C/c1ccc(Cl)cc1`, which growth is on record?
A: Its growth is 23.6% (inactive).

Q: Which growth does the source give for `CCCc1nc(C(C)(C)O)c(C(=O)O)n1Cc1ccc(-c2ccccc2-c2nn[nH]n2)cc1` here?
A: The growth was 98.9% (inactive).

Q: How did the growth turn out when `O=C(COc1cccc(/C=C2\CSc3ccccc3C2=O)c1)c1ccc(Cl)cc1` was run?
A: Its growth is -89.2% (active).

Q: With `O=C(COc1cccc(/C=C2\CSc3ccc(Cl)cc3C2=O)c1)c1ccc(Cl)cc1` as the compound, how does the growth read?
A: The growth was -35.1% (active).

Q: With `O=C(CCl)Nc1ccc(Cc2ccc(NC(=O)CCl)cc2)cc1` as the compound, how does the growth read?
A: The growth was 1.46% (active).

Q: With `O=C1CSC(=S)N1/N=C/c1ccc(Cl)s1` as the compound, how does the growth read?
A: The growth was 101% (inactive).

Q: With `CCc1ccc(C2=NN(c3ccc(S(C)(=O)=O)cc3)C(=O)CC2)cc1` as the compound, how does the growth read?
A: The growth was 26% (inactive).

Tested on: HCT-116 colon
Assay: as above
Details: 10 µM

Q: How did the growth turn out when `O=C(N/N=C/c1ccc(Cl)cc1)c1ccccc1Nc1cccc(C(F)(F)F)c1` was run?
A: Its growth is 66.1% (inactive).

Q: With `O=C(CSc1nccc(Nc2cccc3ccccc23)n1)c1ccc(Cl)cc1` as the compound, how does the growth read?
A: Its growth is 67.5% (inactive).

Q: `O=C(CSc1nnc(-c2cccnc2SCc2ccccc2)o1)Nc1nc(Cl)cc(Cl)n1` was tested. Which growth did it give?
A: Its growth is 97.3% (inactive).

Q: How did the growth turn out when `Nc1nc(N)c(N)c(Nc2ccc(CCO)cc2)n1` was run?
A: Its growth is 104% (inactive).

Q: Which growth does the source give for `O=C(CNc1nnc(-c2cccnc2SCc2ccccc2)s1)Nc1nc(Cl)cc(Cl)n1` here?
A: Its growth is 106% (inactive).

Q: How did the growth turn out when `CN(C)c1ccc(/C=N/NC(=O)c2ccccc2Nc2cccc(C(F)(F)F)c2)cc1` was run?
A: The growth was 75.1% (inactive).

Q: Which growth does the source give for `CN1C(=O)C2(Nc3cc(Cl)ccc3S2)c2cc(Cl)ccc21` (stereo not given) here?
A: The growth was 82.9% (inactive).

Q: `CC(C)(C)OC(=O)N1CCc2c(sc3ncnc(N/N=C/c4cccc5ccccc45)c23)C1` was tested. Which growth did it give?
A: Its growth is 10.5% (inactive).
